# Reference: PubChem BioAssay
# The source made the active and inactive calls.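 Rule for the calls: active = inhibition of the reporter signal at or above 50%; inactive = inhibition below 50%.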
# Assay: inhibitors of poly I:C-induced TLR3 signaling, primary screen, cell-based, poly I:C stimulus, luciferase, 10K MLSCN set (AID 602277)
# Conditions: HEK293-TLR3 RL24 IRF3 luciferase reporter, at 10 µM, active compounds read high
row,SMILES,inhibition
1,C/C(Nc1cccc(F)c1)=C(/C#N)C(N)=O,-10.3% (inactive)
2,Cc1cc(C(F)(F)F)nc(SCC(=O)NC2=NC(=O)C(C)S2)n1 (stereo not given),-16.9% (inactive)
3,Cn1c(CCNC(=O)c2ccco2)nc2cc(NC(=O)C3CCCCC3)ccc21,0.497% (inactive)
4,Cc1nn(C(=O)c2ccc3c(c2)OCO3)c(N)c1-c1ccccc1,-108% (inactive)
5,Cc1c(C)[n+](=O)c2c(n1[O-])CCCCC2,22.1% (inactive)
6,Cc1cc(C(=O)CSc2nc3ccccc3[nH]2)c(C)n1C,-155% (inactive)
7,COc1ccc(C(=O)NCCn2ccc3ccccc32)c(OC)c1,-24.1% (inactive)
8,O=C(CCSc1nccn1Cc1ccccc1)N1CCOCC1,-9.28% (inactive)
9,c1ccc(Cn2nnc3c(N4CCCCCC4)ncnc32)cc1,-76.6% (inactive)
10,O=C(Nc1ccc(NC(=O)c2ccco2)nc1)c1cccnc1,-50% (inactive)
11,COc1ccc(-c2noc(COc3ccc(C)c(C)c3)n2)cc1OC,98.1% (active)
12,Nc1ncnc(Nc2ccccc2C(F)(F)F)n1,-11.7% (inactive)
13,O=C(COc1ccccc1Cl)NCc1ccco1,-43.3% (inactive)
14,COC(=O)c1ccccc1NC1c2ccccc2C(=O)N1c1cccnc1 (stereo not given),16.8% (inactive)
15,Cc1ccc2cc(C#N)c(NCCCNC(=O)C3CCCO3)nc2c1 (stereo not given),10.8% (inactive)
16,Cc1nnc(NC(=O)c2ccco2)s1,14.4% (inactive)
17,CCCCC(CC)CNC(=O)C1CCCN(S(=O)(=O)c2cnc[nH]2)C1 (stereo not given),15.8% (inactive)
18,CC(C)CNC(=O)c1ccccc1NC(=O)c1ccc(CN2CCOCC2)cc1,14.5% (inactive)
19,O=C(NCC(c1cccnc1)N1CCN(c2ccc(F)cc2)CC1)c1ccc(F)cc1 (stereo not given),6.23% (inactive)
20,CCOC(=O)N1CCN(C(=O)COc2ccc(S(=O)(=O)NC3CCCCC3)cc2C)CC1,-12.8% (inactive)

row,SMILES,inhibition
1,O=C(OCC#CCSc1nc2ccccc2s1)c1ccco1,-21.9% (inactive)
2,COC(=O)c1cccc(NC(=O)CSc2nnc(COc3ccc(C#N)cc3)n2-c2ccccc2)c1,-18.5% (inactive)
3,Cc1ccc2c(c1)C(O)(CC(=O)c1ccc3c(c1)OCO3)C(=O)N2 (stereo not given),23% (inactive)
4,Cc1ccc(NCC(O)C(O)C(O)CO)cc1C (stereo not given),8.99% (inactive)
5,CCCc1nc(NCc2ccncc2)c2nnn(Cc3ccccc3F)c2n1,19.1% (inactive)
6,CCCC1c2ccc(C)n2CCN1C(=O)Nc1ccccc1Cl (stereo not given),-190% (inactive)
7,CCCCC(O)(C(NC=O)C(=O)OC)C(F)(F)F (stereo not given),16% (inactive)
8,O=C1c2ccccc2C(Nc2cccnc2)N1Cc1ccccc1Cl (stereo not given),18.3% (inactive)
9,CC(Sc1nnnn1C)C(=O)Nc1ccc(Oc2ccccc2)cc1 (stereo not given),-9.23% (inactive)
10,COc1ccccc1NC(=O)CSc1nnnn1-c1ccc2c(c1)OCO2,26.1% (inactive)
11,COc1ccc(C(=O)N2CCSC2=S)cc1OC,15% (inactive)
12,CCN(Cc1ccccc1)C(c1ccncc1)c1nnnn1C(C)(C)C (stereo not given),21.6% (inactive)
13,CC(C)CCNC(=O)C1CCN(C(=O)N(C)C)CC1,19.5% (inactive)
14,CN1CCN(CC(=O)N2c3ccccc3C(C)(c3ccccc3)CC2(C)C)CC1 (stereo not given),26.8% (inactive)
15,O=C(Nc1ccccc1N1CCOCC1)c1ccc2ccccc2n1,-46% (inactive)
16,CCOC(=O)N1CCN(c2cc(=O)n(-c3ccccc3Cl)c(=O)[nH]2)CC1,11.8% (inactive)
17,COCCN1CCN(c2c(C)c(C)nc3cc(-c4cccc(OC)c4)nn23)CC1,16.1% (inactive)
18,CCN(CCNC(=O)C1CCN(S(C)(=O)=O)CC1)c1ccccc1,25.2% (inactive)
19,CCN(CC)S(=O)(=O)c1ccc2c(c1)nc(SCC(=O)NC1CC1)n2-c1ccccc1OC,48.2% (inactive)
20,CCCOC(=O)c1[nH]c2c(c1C)C(=O)CC(c1ccc(OC)c(OC)c1)C2 (stereo not given),-41.9% (inactive)
